# PubChem BioAssay AID1209 (Sanford-Burnham Center for Chemical Genomics, 2008)
# In all, about 190,000 compounds went through this assay and about 810 (0.43%) were called active. The entries come from a sample that favours actives as a whole. Unmarked numbers belong to inactive results. No stated cut-off is given here; in the data, active means inhibition above about 50%; inactive means the rest.
# Target: Mannose-6-phosphate isomerase (Homo sapiens) (UniProt P34949)
# Test: MPI enzyme activity inhibition – biochemical, fluorescence intensity, coupled assay, primary screen (AID 1209);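 further: plate controls were DMSO vehicle for no effect and wells lacking substrate for full effect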
# Conditions: purified PMI enzyme, at 20 µM, active compounds read high
# Mannose-6-phosphate isomerase (Homo sapiens), sequence (P34949 whole entry, looked up): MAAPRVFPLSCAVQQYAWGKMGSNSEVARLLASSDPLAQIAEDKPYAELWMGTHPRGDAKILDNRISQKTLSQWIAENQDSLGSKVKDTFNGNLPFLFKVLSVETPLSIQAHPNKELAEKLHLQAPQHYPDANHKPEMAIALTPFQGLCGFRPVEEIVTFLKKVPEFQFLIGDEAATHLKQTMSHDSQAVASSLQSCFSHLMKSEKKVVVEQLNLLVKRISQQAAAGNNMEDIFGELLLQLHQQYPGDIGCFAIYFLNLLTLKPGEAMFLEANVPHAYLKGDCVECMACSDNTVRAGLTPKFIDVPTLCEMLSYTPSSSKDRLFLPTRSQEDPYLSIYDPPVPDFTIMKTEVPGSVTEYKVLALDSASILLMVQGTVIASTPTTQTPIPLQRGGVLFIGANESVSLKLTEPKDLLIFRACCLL
row,SMILES,inhibition
1,Cc1nc(SCC(=O)c2ccc(F)cc2)n[nH]1,-6.3%
2,COc1ccc2cc(CN(CC3CCCO3)C(=O)Nc3ccccc3OC)c(=O)[nH]c2c1 (stereo not given),3.2%
3,COc1cc(OC)cc(C(=O)NNC(=O)Cc2ccc(OC)c(S(=O)(=O)N3CCOCC3)c2)c1,2.7%
4,COC(=O)c1cc(OC)nc2c1c(=O)n(C)c(=O)n2C,-3.1%
5,Cc1ccc(-c2nc(N)s[n+]2-c2ccccc2)cc1,106% (active)
6,CCN(CC)CCNC(=O)Cn1c(C)cc2ccccc2c1=O,-2.3%
7,O=C(O)CCC(=O)Nc1ccc(Cc2ccc(NC(=O)CCC(=O)O)c(O)c2)cc1O,-9.3%
8,O=C1NC(=O)/C(=C\c2ccc(O)cc2O)S1,53.5% (active)
9,CCOc1cc(CNc2ccc(N3CCCC3)cc2)cc(Cl)c1OC,83% (active)
10,CC1CCc2c(sc(NC(=O)CCCn3cnc([N+](=O)[O-])n3)c2C(N)=O)C1 (stereo not given),1.2%
11,CCN(CC)c1ccc(C2C(C(=O)OCCOC(C)C)=C(C)NC3=C2C(=O)CCC3)cc1 (stereo not given),6.2%
12,Cc1cn(C2OC(COC(=O)c3ccccc3)C(OC(=O)c3ccccc3)C2OC(=O)c2ccccc2)c(=O)[nH]c1=O (stereo not given),3.7%
13,COc1ccc(NS(=O)(=O)c2cccc3nonc23)c(OC)c1,-1.3%
14,Cc1ccc(S(=O)(=O)NC(N)=NCCc2ccc(Cl)cc2)cc1C,15.4%
15,Cc1nc2c(C(=O)NCc3ccccc3)c[nH]n2c(=O)c1Cl,12.3%
16,O=C(CSc1nccc(=O)[nH]1)Nc1ccc(F)c(Cl)c1,1.7%
17,O=C(Cn1nnc(-c2ccccc2)n1)OC1CCOC1=O (stereo not given),-0.6%
18,CCCC[n+]1c(C)sc2ccc(C)cc21,61.6% (active)
19,CCOC(=O)c1c(C)oc2ccc(O)cc12,8.3%
20,COc1ccccc1-c1nn2c(C3COc4ccccc4O3)nnc2s1 (stereo not given),57.6% (active)
21,CCN(CC)S(=O)(=O)c1ccc(NC2c3ccccc3C(=O)N2CCN2CCOCC2)cc1 (stereo not given),18.5%
22,CCOC(=O)c1nn(-c2ccc(C)cc2)c(=O)c2c(N)scc12,39.4%
23,CC(=O)n1cc(C(C[N+](=O)[O-])SCCN)c2ccccc21 (stereo not given),6.6%
24,Cc1ccnc(N2C3CCC2CC(O)(c2ccccc2)C3)n1 (stereo not given),-0.2%
25,CC(=O)c1cc2c(O)c(O)ccc2o1,81.1% (active)

row,SMILES,inhibition
1,COC(=O)c1ccccc1NC(=O)c1sc(=S)n(C)c1N,-14.8%
2,Cc1ccc(C)c(C(C)NC(=O)c2ccccc2Br)c1 (stereo not given),-5.5%
3,Nc1nc(NC(=O)/C=C\C(=O)O)nn1-c1ccccc1,-12.4%
4,COC(=O)c1ccc2c(c1)C(=O)/C(=C/c1ccc(O)cc1)O2,8%
5,CC1=C(CC(=O)c2ccc(Cl)cc2)C(=O)c2ccccc2C1=O,-15.5%
6,COc1ccc(S(=O)(=O)N2CCCC(C(=O)NCc3ccccn3)C2)cc1Cl (stereo not given),62.4% (active)
7,COc1cccc(NC(=S)Nc2cccnc2)c1,10.6%
8,O=C(/C=C/c1ccccc1)Nc1cccc(C(=O)O)c1,8.9%
9,N#CCCn1cc(C(=O)O)c(-c2cc3ccccc3o2)n1,-2.3%
10,O=c1c2ccccc2sn1-c1cc(S(=O)(=O)N2CCOCC2)ccc1N1CCOCC1,104% (active)
11,COC(=O)C(C(=O)OC)c1ccc(-n2cccc2)cc1,11%
12,CC1(O)C(=O)c2ccccc2N(c2ccccc2)C1=O (stereo not given),-6.5%
13,Cc1ccc(-n2c(SCC(=O)N(C)C3CCS(=O)(=O)C3)nc3ccccc3c2=O)cc1 (stereo not given),-4.5%
14,CCOc1cc2c(C#N)c(N3CCCCC3)nc(N)c2c(N)n1,62.4% (active)
15,Cc1ccc(C2NC(=O)NC3=C2CCc2ccccc23)cc1 (stereo not given),10.5%
16,Cc1ccc(C)c(NC(=S)Nc2cccc3cnccc23)c1,50.3% (active)
17,Cc1cc([N+](=O)[O-])nn1CCCC(=O)NCc1ccc(F)cc1,-9.8%
18,CCn1c(C)nc2cc(C(=O)OC(C(F)(F)C(F)F)C(F)(F)C(F)F)ccc21,18.2%
19,C[n+]1ccc(/C=C/c2ccccc2O)c2ccccc21,12.3%
20,O=c1[nH]nc(CNc2ccc(Cl)cc2Cl)c2ccccc12,-11.9%
21,Cc1ccc2c(c1)cc(CN(Cc1ccc3c(c1)OCO3)S(=O)(=O)c1ccccc1)c1nnnn12,12.1%
22,COc1ccc(C(=O)CNc2ccc3ccccc3c2)cc1,76.9% (active)
23,C(=N\N1CCN(Cc2ccccc2)CC1)/c1cccnc1,9.3%
24,Cc1ccccc1Cn1ccc(NC(=O)c2cnn3cccnc23)n1,10.4%
25,CCN1C(=O)/C(=C2\SC(=S)N(c3c(C)n(C)n(-c4ccccc4)c3=O)C2=O)c2ccccc21,14.5%

row,SMILES,inhibition
1,CCOC(=O)c1cc2sccc2n1CC(=O)Nc1ccc(OC)cc1OC,16%
2,O=[N+]([O-])c1ccc(O)c2cccnc12,-10.1%
3,O=C(COc1ccccc1C(=O)N/N=C\c1ccc(O)c(O)c1)N/N=C/c1ccc(O)c(O)c1,60.6% (active)
4,CCOc1ccc(OCC)c(NC(=O)CN2CCN(c3cccc(C)c3)CC2)c1,16.7%
5,CCc1onc(C)c1C(=O)O,-13.1%
6,S=C(Nc1ccccc1)Nn1cnnc1,48.4%
7,COc1ccccc1-n1c(SCC(=O)NCc2ccc3c(c2)OCO3)nc2cc([N+](=O)[O-])ccc21,59.9% (active)
8,Cc1sc(NC(=S)NC(=O)c2ccco2)c(C#N)c1C,4.5%
9,Cn1c(=O)cc(-c2ccccc2)c2ccccc21,1.5%
10,c1ccc2[nH]c(SN3CCOCC3)nc2c1,94.5% (active)
11,CCOC(=O)COn1c(=O)c(C)[n+]([O-])c2ccccc21,4.8%
12,Cc1cc(-c2ccc(N3C(=O)CCC3=O)c(C)c2)ccc1N1C(=O)CCC1=O,1.5%
13,O=C1C2C3C=CC(CNS(=O)(=O)c4ccccc4[N+](=O)[O-])(O3)C2C(=O)N1c1ccccc1 (stereo not given),-34.8%
14,CC(C)(C)N=C1C([N+](=O)[O-])=CC=C2C1=NC1(CCCCC1)N2O,76.2% (active)
15,COc1cc2c(cc1OC)C1(Nc3c-2c(Cc2ccccc2)nn3-c2ccccc2)C(=O)Nc2ccccc21 (stereo not given),9.3%
16,Cc1cc(NC(=O)C23CC4CC(C2)CC(n2cnc([N+](=O)[O-])n2)(C4)C3)no1,2.7%
17,O=C(CSc1nc2ccc(Cl)cc2[nH]1)NCc1ccco1,1.5%
18,Cc1cc(N2CCOCC2)nc2ccc(NC(=S)N3CCCCC3C)cc12 (stereo not given),52.4% (active)
19,CC(C)c1ccc(C(=O)CSc2ncn[nH]2)cc1,83% (active)
20,CCC(=O)n1nc(-c2cccnc2)nc1NCc1ccc(OC)cc1,8.8%
21,Cc1ccc(S(=O)(=O)c2ccc(C)cc2)cc1,-0.6%
22,CCOC(=O)c1c(C)n(C)c2ccc(OCC(N)=O)cc12,16.5%
23,O=C(Nc1ccc(F)cc1)Nc1ccc(N2CCOCC2)c2nonc12,15.4%
24,O=C(NCc1ccccn1)Nc1cccc(NC(=O)NCc2ccccn2)c1,14.5%
25,CCN(CC)c1ccc(NC(=O)/C=C/c2cc(Br)ccc2OC)cc1,6.9%

row,SMILES,inhibition
1,O=C(CC(SCCO)c1ccc2c(c1)OCO2)c1ccco1 (stereo not given),10.7%
2,Cc1ccc(NCc2ccccc2O)c(C)c1,2.8%
3,O=C1N=C(N2CCCCC2)SC1=C1CCCC1,1.2%
4,COc1cccc(C(=O)OCC(=O)NCCc2ccccc2)c1OC,-5.9%
5,O=c1cc(CN2CCOCC2)c2c(ccc3ccccc32)o1,1.2%
6,O=C(O)CC(NC(=O)COc1ccc(Cl)cc1Cl)C(=O)O (stereo not given),4.9%
7,CCn1ncc(C2=NOC(C(=O)Nc3cccc(O)c3)C2)c1C (stereo not given),-18.7%
8,C=CCOC(=O)C1=C(C)NC(=S)NC1/C=C/c1ccccc1 (stereo not given),2.3%
9,Cc1ccc(S(=O)(=O)N2CCC(C(=O)N[C@H](C(=O)NCc3ccco3)C(C)C)CC2)cc1,-3.1%
10,CS(=O)(=O)N(CC(=O)Nc1ccc(S(=O)(=O)N2CCCC2)cc1)c1ccccc1F,2.4%
11,COc1ccc(-c2cc(=O)c3cc(OC)ccc3o2)cc1,-5%
12,Clc1cccc(Cl)c1NC1=NCCN1,-30.9%
13,COC(=O)CCC(=O)COc1ccc(OC)cc1C#N,1.1%
14,NC1=NC(=Nc2ccc(Cl)cc2)c2ccccc21,-3.6%
15,O=c1c(Cc2ccc(F)cc2)c(O)ccn1CCCn1ccnc1,3%
16,COc1ccc(N2C(=O)CSCC2=O)cc1OC,1.2%
17,CSc1ccc(/C=N/n2c(Cc3ccc(Br)cc3)n[nH]c2=S)cc1,14.5%
18,O=C(COC(=O)/C=C/c1ccc(S(=O)(=O)N2CCOCC2)cc1)NCc1ccc(F)cc1,9.2%
19,Nc1ccc2nn(-c3cccc4ccccc34)nc2c1,42.9%
20,CCOc1ccc(/C=C2\SC(=S)NC2=O)cc1OC,-12%
21,COC(=O)C(C)(C)ONC(=O)Nc1ccc(Br)cc1,17.3%
22,O=C(CSc1nnnn1-c1ccc(F)cc1)NC1CCCCC1,15.6%
23,CCOC(=O)COc1ccc2c(C#N)c3ccccn3c2c1,41.4%
24,O=c1c(C/C=C/c2ccccc2)c(O)ccn1Cc1ccc(Cl)cc1Cl,13.5%
25,Cc1ccc(NCCC(=O)c2cccc([N+](=O)[O-])c2)c(C)c1,55.7% (active)
